Legend:
Experiment in all cases: DAPPL (digital affinity profiling via proximity ligation, sequencing); 10 mM Tris-HCl pH 7.5, 50 mM NaCl, 1 mM DTT, 4% glycerol, room temperature, 30 min; GST-TFs on glutathione beads, 16-mer random dsDNA library, 0.1% formaldehyde crosslink after washing; high values mean tight binding
[1] = target: T1, FEV (Homo sapiens, UniProt Q99581 1-238); conditions: protein: recombinant; tags: N-terminal GST; dsDNA, one strand shown
T1 sequence: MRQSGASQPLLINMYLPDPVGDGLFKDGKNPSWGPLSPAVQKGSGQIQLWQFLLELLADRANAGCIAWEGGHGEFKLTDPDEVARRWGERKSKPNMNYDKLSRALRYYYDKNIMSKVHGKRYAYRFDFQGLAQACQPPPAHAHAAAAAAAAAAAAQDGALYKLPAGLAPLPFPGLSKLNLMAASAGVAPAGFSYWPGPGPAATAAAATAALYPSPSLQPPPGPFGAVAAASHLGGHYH
How it was run: (§1)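 Pools of DNA-barcoded human transcription factors, expressed in yeast as GST fusions on glutathione beads and combined with a tag-only sample, were incubated with 200 nmole of a 16-mer random double-stranded DNA library. Incubation took 30 min at room temperature in Tris/NaCl/DTT/glycerol buffer and was followed by washing, 0.1% formaldehyde crosslinking, proximity ligation (BsaI/T4 ligase, 1 h, 37 °C), PCR amplification and sequencing on an Illumina NextSeq500. Binding signal is the ratio of a hexamer's read frequency for a factor to its frequency for the tag-only sample.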

[2] = target: ETV5 (Homo sapiens, UniProt P41161 1-510); conditions: protein: recombinant; tags: N-terminal GST; dsDNA, one strand shown
How it was run: as §1

[3] = target: HSF1 (Homo sapiens, UniProt Q00613 1-529); conditions: protein: recombinant; tags: N-terminal GST; chain copies: 3; dsDNA, one strand shown
How it was run: as §1

[4] = target: T2, SPIC (Homo sapiens, UniProt Q8N5J4 1-248); conditions: protein: recombinant; tags: N-terminal GST; dsDNA, one strand shown
T2 sequence: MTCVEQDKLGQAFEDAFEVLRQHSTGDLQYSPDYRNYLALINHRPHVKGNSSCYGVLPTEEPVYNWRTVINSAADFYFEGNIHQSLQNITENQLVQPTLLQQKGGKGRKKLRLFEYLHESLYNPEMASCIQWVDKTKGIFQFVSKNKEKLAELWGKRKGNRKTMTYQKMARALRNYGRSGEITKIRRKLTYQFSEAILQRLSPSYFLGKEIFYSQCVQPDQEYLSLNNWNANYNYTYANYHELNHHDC
How it was run: as §1

[5] = target: ELF4 (Homo sapiens, UniProt Q99607 1-663); conditions: protein: recombinant; tags: N-terminal GST; dsDNA, one strand shown
How it was run: as §1

[6] = target: T3, ELK4 (Homo sapiens, UniProt P28324-2 1-405); conditions: protein: recombinant; tags: N-terminal GST; dsDNA, one strand shown
T3 sequence: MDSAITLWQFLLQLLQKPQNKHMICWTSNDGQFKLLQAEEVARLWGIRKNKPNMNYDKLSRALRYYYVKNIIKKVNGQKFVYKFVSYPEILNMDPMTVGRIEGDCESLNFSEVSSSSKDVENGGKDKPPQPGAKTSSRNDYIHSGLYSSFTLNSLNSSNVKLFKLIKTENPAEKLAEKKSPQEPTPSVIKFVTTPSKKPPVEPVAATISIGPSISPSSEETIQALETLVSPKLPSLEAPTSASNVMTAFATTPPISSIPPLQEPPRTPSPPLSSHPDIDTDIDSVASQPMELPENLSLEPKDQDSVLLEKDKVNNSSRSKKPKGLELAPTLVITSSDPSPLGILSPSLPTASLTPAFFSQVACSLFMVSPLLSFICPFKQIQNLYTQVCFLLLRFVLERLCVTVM
How it was run: as §1

[7] = target: T4, ETV2 (Homo sapiens, UniProt O00321 1-342); conditions: protein: recombinant; tags: N-terminal GST; dsDNA, one strand shown
T4 sequence: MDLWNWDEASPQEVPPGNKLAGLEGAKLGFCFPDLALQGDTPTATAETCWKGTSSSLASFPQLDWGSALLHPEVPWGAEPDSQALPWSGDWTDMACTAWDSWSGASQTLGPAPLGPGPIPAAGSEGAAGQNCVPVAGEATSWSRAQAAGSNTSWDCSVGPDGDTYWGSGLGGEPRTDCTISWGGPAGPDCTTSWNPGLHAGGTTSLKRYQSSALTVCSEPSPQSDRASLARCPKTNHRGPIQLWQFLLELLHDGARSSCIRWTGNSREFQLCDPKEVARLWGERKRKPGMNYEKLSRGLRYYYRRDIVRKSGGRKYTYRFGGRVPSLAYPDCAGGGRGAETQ
How it was run: as §1

[8] = target: T5, ELF3 (Homo sapiens, UniProt P78545 1-371); conditions: protein: recombinant; tags: N-terminal GST; dsDNA, one strand shown
T5 sequence: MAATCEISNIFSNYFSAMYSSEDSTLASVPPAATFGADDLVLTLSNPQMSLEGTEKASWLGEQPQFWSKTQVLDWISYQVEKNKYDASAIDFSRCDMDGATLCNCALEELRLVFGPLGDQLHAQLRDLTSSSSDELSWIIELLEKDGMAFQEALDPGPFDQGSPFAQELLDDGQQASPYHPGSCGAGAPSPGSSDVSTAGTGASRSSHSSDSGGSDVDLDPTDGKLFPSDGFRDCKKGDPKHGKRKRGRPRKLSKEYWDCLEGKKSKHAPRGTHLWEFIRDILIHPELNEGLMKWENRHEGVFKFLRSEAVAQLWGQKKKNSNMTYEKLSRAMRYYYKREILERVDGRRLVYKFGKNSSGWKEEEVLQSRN
How it was run: as §1

[9] = target: CRX (Homo sapiens, UniProt O43186 1-299); conditions: protein: recombinant; tags: N-terminal GST; dsDNA, one strand shown
How it was run: as §1

[10] = target: ETV1 (Homo sapiens, UniProt P50549 1-477); conditions: protein: recombinant; tags: N-terminal GST; dsDNA, one strand shown
How it was run: as §1

Sequence of CRX (O43186 whole entry): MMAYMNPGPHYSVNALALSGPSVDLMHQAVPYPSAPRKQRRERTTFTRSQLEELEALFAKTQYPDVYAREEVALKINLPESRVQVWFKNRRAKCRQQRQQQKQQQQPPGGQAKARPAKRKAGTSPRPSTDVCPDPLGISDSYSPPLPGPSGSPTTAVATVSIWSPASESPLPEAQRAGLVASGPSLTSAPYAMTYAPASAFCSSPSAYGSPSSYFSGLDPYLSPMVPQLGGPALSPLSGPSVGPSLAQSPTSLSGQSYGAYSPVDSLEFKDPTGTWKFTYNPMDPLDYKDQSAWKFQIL
Sequence of ELF4 (Q99607 whole entry): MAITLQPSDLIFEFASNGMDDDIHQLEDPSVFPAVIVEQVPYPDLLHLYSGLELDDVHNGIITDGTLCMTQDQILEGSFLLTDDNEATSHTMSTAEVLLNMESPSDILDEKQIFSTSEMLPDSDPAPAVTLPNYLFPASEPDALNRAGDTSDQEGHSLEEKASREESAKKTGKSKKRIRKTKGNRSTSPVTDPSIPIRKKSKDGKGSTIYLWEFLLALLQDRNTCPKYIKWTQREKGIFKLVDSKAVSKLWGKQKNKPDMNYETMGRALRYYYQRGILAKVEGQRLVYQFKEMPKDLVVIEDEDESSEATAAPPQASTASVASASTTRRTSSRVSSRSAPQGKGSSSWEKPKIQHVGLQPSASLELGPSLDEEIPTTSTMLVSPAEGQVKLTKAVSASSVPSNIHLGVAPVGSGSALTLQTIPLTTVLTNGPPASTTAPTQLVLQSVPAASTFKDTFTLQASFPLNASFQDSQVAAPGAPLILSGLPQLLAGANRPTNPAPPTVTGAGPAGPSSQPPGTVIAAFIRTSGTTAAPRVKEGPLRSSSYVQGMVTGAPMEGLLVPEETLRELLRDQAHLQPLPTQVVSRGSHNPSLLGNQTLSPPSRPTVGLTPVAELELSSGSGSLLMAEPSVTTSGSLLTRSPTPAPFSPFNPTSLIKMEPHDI
Sequence of ETV1 (P50549 whole entry): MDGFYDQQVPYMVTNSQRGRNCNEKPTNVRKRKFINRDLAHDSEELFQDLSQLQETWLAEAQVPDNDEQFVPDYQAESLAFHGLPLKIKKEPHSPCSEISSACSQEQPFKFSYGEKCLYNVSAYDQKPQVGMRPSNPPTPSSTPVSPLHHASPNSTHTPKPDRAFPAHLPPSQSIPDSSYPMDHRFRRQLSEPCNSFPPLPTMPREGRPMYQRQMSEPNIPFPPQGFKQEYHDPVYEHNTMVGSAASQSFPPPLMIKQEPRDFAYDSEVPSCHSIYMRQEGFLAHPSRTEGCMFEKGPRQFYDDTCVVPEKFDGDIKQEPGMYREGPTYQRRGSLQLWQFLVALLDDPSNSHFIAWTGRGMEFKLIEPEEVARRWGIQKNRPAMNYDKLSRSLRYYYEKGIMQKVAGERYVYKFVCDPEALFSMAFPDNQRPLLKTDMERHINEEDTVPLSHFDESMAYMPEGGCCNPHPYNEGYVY
Sequence of ETV5 (P41161 whole entry): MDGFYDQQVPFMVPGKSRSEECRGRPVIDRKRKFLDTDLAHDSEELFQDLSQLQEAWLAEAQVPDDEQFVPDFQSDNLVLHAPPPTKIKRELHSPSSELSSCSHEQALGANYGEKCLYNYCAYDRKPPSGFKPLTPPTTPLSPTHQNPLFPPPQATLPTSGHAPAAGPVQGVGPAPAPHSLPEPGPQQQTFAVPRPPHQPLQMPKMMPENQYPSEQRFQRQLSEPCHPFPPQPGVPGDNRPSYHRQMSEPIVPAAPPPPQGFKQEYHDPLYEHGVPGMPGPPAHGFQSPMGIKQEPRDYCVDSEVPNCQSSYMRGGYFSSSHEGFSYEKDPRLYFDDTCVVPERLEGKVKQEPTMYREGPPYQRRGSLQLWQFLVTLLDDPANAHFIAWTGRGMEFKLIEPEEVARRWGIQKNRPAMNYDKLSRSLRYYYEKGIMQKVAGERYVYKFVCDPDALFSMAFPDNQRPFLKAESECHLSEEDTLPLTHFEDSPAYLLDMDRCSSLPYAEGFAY
Sequence of HSF1 (Q00613 whole entry): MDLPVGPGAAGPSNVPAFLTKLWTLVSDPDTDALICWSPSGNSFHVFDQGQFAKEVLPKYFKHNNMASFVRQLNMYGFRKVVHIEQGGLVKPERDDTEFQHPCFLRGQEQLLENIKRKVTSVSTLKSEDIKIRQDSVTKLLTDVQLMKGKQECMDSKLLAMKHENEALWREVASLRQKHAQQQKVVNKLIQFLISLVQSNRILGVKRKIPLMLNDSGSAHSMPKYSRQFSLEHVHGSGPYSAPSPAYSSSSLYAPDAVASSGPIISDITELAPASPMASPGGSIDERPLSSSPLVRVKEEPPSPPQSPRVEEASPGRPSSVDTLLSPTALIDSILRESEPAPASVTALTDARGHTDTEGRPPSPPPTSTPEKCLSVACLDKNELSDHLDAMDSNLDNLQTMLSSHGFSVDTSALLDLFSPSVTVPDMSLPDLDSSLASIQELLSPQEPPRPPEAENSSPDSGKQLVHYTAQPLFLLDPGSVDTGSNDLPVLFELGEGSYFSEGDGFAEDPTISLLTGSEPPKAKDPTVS

Sequence: CTACCT
- binding signal [1]: 1.3 fold enrichment (6-mer frequency, TF over GST control)
- binding signal [2]: 1.36 fold enrichment (6-mer frequency, TF over GST control)
- binding signal [3]: 1.15 fold enrichment (6-mer frequency, TF over GST control)
- binding signal [4]: 1.38 fold enrichment (6-mer frequency, TF over GST control)
- binding signal [5]: 1.46 fold enrichment (6-mer frequency, TF over GST control)
- binding signal [6]: 1.36 fold enrichment (6-mer frequency, TF over GST control)
- binding signal [7]: 1.54 fold enrichment (6-mer frequency, TF over GST control)
- binding signal [8]: 1.18 fold enrichment (6-mer frequency, TF over GST control)
- binding signal [9]: 1.23 fold enrichment (6-mer frequency, TF over GST control)
- binding signal [10]: 1.54 fold enrichment (6-mer frequency, TF over GST control)
